ALDH1A1 inh: blocks purified human ALDH1A1 activity; P00352; Purified ALDH1A1, NADH fluorescence, propionaldehyde substrate; Potency, µM (titrated, usually from 75.3 µM), for inactives: top-dose activity, negative = inhibition, hits mostly inhibitors; 7.3% of 220,000 active; AID 1030; active = well fitted inhibition curve with a large enough effect, not every such curve was filed as active; inconclusive = small, poorly fitted or top-dose-only effect, or another doubt; inactive = no such curve, though single readings can be large or run the other way;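 also: plate controls were no enzyme wells and a reference inhibitor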
Sfp inh: blocks B. subtilis Sfp PPTase activity; Q9F4F7; 3.5% of 310,000 active; Potency, µM, without a hit: largest response in the series, negative = inhibition, actives largely listed as inhibitors; Biochemical Sfp PPTase activity, qHTS;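 also: the enzyme is Sfp with the accession as filed and its product quenches rhodamine fluorescence; 0% = enzyme reaction without inhibitor and -100% = no enzyme wells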
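Step 1, compound plus 15 nM Sfp-PPTase, 15 min, room temperature. Step 2, add rhodamine-CoA (5 uM) and BHQ-2-YbbR (12.5 uM). Step 3, read 525/598 nm fluorescence at 0 and 30 min.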
Gal4-VP16 FLuc: Gal4-VP16 reporter inhibition counter-screen. Drosophila S2 Gal4-VP16 UAS-luciferase, luminescence, 20 h. Potency, µM (highest dose often 53.6 µM), for inactives: top-dose activity, negative = inhibition, hits mostly inhibitors. 3.5% of 310,000 active. AID 2546;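 also: Gal4-VP16 expression switched on by copper sulfate through the metallothionein promoter; nearly all actives have a fitted effect of over 50% in size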
PLK1 PBD block: blocks phosphopeptide binding to human PLK1 polo-box domain; P53350; 2.8% of 360,000 active; Plk1 PBD binding of FITC phosphopeptide, fluorescence polarization; Potency, µM, inactives show max response, negative = inhibition, actives largely listed as inhibitors; AID 720504; also: series mostly up to about 57 µM; nearly all actives have a fitted effect of over 65% in size
RORg inh: blocks mouse ROR gamma transcriptional activity. P51450. Drosophila S2 Gal4-RORgamma UAS-luciferase reporter, 20 h. Potency, µM (highest dose often 53.6 µM), without a hit: at the top dose activity change, negative = inhibition, usual class: inhibitors. 5.4% of 310,000 active. AID 2551; also: nearly all actives have a fitted effect of over 60% in size
Target sequence (P51450 whole entry, looked up, the tested form may be a part): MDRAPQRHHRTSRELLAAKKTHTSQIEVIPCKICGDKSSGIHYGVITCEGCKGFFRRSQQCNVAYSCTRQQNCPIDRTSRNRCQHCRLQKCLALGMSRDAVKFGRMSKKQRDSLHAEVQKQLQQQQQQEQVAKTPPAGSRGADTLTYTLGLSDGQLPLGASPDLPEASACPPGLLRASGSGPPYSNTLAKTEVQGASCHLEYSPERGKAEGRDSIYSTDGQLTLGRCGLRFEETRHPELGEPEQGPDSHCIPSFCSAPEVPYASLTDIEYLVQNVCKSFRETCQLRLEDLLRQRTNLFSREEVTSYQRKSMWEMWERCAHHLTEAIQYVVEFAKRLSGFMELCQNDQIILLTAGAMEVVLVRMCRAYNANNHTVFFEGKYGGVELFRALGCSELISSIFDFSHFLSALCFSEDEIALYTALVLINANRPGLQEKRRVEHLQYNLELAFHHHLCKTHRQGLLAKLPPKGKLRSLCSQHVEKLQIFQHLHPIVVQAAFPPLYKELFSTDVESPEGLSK
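Read-out: Photinus luciferase luminescence; inhibitors lower reporter signal. Insect Schneider cells with Gal4-ROR gamma fusion under metallothionein promoter, UAS reporter; 700 uM final copper sulfate induction, 20 hr, ambient temperature.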
The depositor's hits bear a star; u = inconclusive; x = no result given; [ ] = remark or other dose. Sampled rows, rich in hits. Any-hit rate of the full collection: about 12%. Unless noted, calls follow the shape of the dose curve; as a rule, active = well fitted curve in the direction sought with a large enough effect; inconclusive = small, poorly fitted or top-dose-only effect, or another doubt; inactive = no such curve, though single readings can be large; an effect the other way counts as inactive or inconclusive. Unless noted, % is scaled to controls: 0 for no effect and ±100 for the full control effect; potency is read from the fitted curve at half-maximal effect.

SMILES	ALDH1A1 inh	Sfp inh	Gal4-VP16 FLuc	PLK1 PBD block	RORg inh
Cc1cc(C)n(S(=O)(=O)c2ccc(C(C)(C)C)cc2)n1	13µM*	-1%	5%	4%	20%
Cn1cccc1C(=O)N1CCC2(CC1)CCN(c1ccccc1)CC2	-8%	4%	4%	x	14%
COc1cccc(NS(=O)(=O)c2ccc(S(=O)(=O)N3CCCC3)cc2)c1	x	x	x	-5%	x
CC(=O)Nc1ccc(S(=O)(=O)Nc2cc([N+](=O)[O-])ccc2C)cc1	-5%	20%	3%	6.7µM*	30%
O=C(Nc1csc([N+](=O)[O-])c1)Nc1ccccc1Cl	x	2%	-29%	-4%	31%
COc1ccc(S(=O)(=O)Nc2cc(C(=O)NC(C)C)ccc2N2CCOCC2)cc1	0.79µM*	13%	4%	-13%	-9%
C/C(=N\NC(=S)NCCc1ccccc1)c1ccc(C)cc1	-4%	-6%	5µM*	-6%	2.8µM*
O=C(O)c1ccccc1NS(=O)(=O)c1ccc(NNC(=S)Nc2ccc(OC(F)F)cc2)c([N+](=O)[O-])c1	3.5µM*	u	-16%	11µM*	-27%
Cc1cccc(Nc2nc(-c3cccs3)cs2)n1	u	1%	u	-10%	u
CC(=O)NCCNc1nc2cc(-c3cnn(CCC(C)C)c3)sc2c(=O)n1C	x	x	x	-13%	x
O=C(COC(=O)CNC(=O)c1ccc(Cl)cc1)Nc1cccc(S(=O)(=O)N2CCCC2)c1	x	12%	-5%	-8%	-7%
CCCCN1C(=O)Nc2ccccc2S1=O (stereo unspecified)	-7%	1%	-11%	-5%	-1%
C/C(CCC(C)C)=N\NC(=O)COc1ccccc1-c1ccccc1	7.1µM*	-11%	4%	-6%	-1%
CCCCC(=O)Nc1nnc(CCc2ccccc2)s1	x	-3%	-14%	1%	-43%
CC1CCN(S(=O)(=O)c2ccc(C(=O)Nc3nnc(-c4ccncc4)o3)cc2)CC1	-2%	17%	4µM*	-9%	1.1µM*
CCc1ccccc1NC(=O)CSC1=C(C#N)C(c2ccc(O)c(OC)c2)C2=C(CCCC2=O)N1 (stereo unspecified)	u	u	-1%	11µM*	u
Cc1cc2nc(CCl)cc(=O)n2[nH]1	-4%	-8%	6%	4%	-16%
Cc1cc(C)c2c(-n3cccc3)c(C(=O)O)sc2n1	22µM*	-12%	-1%	-6%	9%
COc1ccc(O[C@H]2C=C[C@@H](c3ccccc3)O[C@H]2COC(=O)CC/C(C)=N\O[C@@H](C)CN2CCCCc3nc(C)c(C)cc32)cc1	3%[13.5 µM]	6%	0%[10 µM]	x	-14%[10 µM]
COc1ccc2c(c1)OCC1=C2CCC2(C)C(=O)CC=C12 (stereo unspecified)	u	20µM*	-13%	x	u
CC(=O)N1CCC(C(=O)N2c3ccccc3N=C(c3ccc4c(c3)OCO4)C2C(=O)Nc2c(C)cccc2C)CC1 (stereo unspecified)	x	x	x	3%	x
COc1ccccc1-c1cc(C(=O)N/N=C/c2sccc2C)c2ccccc2n1	u	11%	8.9µM*	-4%	7.1µM*
COc1ccc(/C=C/C2=NC(=C\N(C)C)/C(=O)O2)cc1	u	79µM*	2%	-7%	11%
Cc1cccc(CSc2nnc(-c3ccco3)o2)c1	-7%	28µM*	u	3%	1%
COc1ccc(N=Cc2ccccc2O)cc1	x	x	x	-12%	x
SMILES	ALDH1A1 inh	Sfp inh	Gal4-VP16 FLuc	PLK1 PBD block	RORg inh
[N-]=C=C1C(=S)NC(=O)[C@H]([n+]2ccccc2)[C@H]1c1ccc(Cl)cc1	14µM*	-10%	7%	27µM*	15%
CCCCNCC	6%	x	-1%	x	13%
COc1ccc(CCNC(=O)CSc2nc(-c3ccco3)cc(C(F)(F)F)n2)cc1OC	-10%	0%	8%	-13%	0%
O=C(O)/C=C\C(=O)Nc1ncn[nH]1	-8%[13.5 µM]	x	x	x	x
C1=C(CCNCC2CC2)CCCC1	8%	7%	-6%	-1%	5µM*
COC(=O)N/N=C/c1cc(Br)ccc1O	2%	-7%	u	-1%	7.1µM*
CC(C)n1c(=O)nc(-c2ccccc2)c2cc3c(cc21)OCO3	x	x	x	-14%	x
C[C@@H]1CN([C@H](C)CO)C(=O)CCCn2cc(nn2)CO[C@H]1CN(C)S(=O)(=O)c1ccc(-c2ccccc2)cc1	x	x	x	-27%	x
Cc1cccc(OC(=O)Cn2c(C(F)(F)F)nc3ccccc32)c1	u	-10%	-1%	21µM*	-1%
CCN(CC(=O)Nc1ccccc1C(F)(F)F)C(=O)c1ccc2c(c1)NC(=O)C(C)S2 (stereo unspecified)	x	x	x	-24%	x
CCn1c(C)nc2cc(NC(=O)Nc3cccc(C(C)=O)c3)ccc21	x	1%	14µM*	-16%	16µM*
CCOc1ccc(NC(=S)Nc2ccc(Br)cc2Cl)cc1	u	40µM*	u	-22%	14µM*
O=C(N/N=C/c1ccc(Cl)c([N+](=O)[O-])c1)C1CC1	4%	8%	u	u	27%
COC(=O)CCCCCCCCC(O)CN(C)C (stereo unspecified)	x	10%	-7%	27µM*	12%
c1ccc(CN2CCC3CC2c2c3cccc2N2CCOCC2)cc1 (stereo unspecified)	x	x	x	5%	x
c1ccc2sc(SSc3nc4ccccc4s3)nc2c1	0.25µM*	56µM*	u	x	13µM*
CN1C[C@@H]2[C@@H]3C(=O)N(C)C(=O)[C@@H]3[C@](Cc3ccccc3)(C1=O)N2C(=O)c1ccccc1	x	x	x	-4%	x
COc1ccc(Cc2noc(=O)[nH]2)cc1	x	x	x	-8%	x
O=C1CCSC2=C1SCc1sccc12	x	x	x	-12%	x
Cn1c(-c2sc3ccccc3c2Cl)n[nH]c1=S	u	-18%	u	-22%	u
CCc1nnc(NC(=O)c2ccc(S(=O)(=O)N3CCc4ccccc4C3)cc2)s1	3%	5%	-7%	30µM*	-13%
N#Cc1c(NC(=O)CN2CCN(C(=O)c3ccco3)CC2)sc2c1CCCCC2	7.1µM*	-3%	-5%	-6%	7%
CCCn1c(N)c(C(=S)NC(=O)C2CC2)c(=O)n(C)c1=O	-8%	50µM*	4µM*	-9%	3.5µM*
COc1ccc([C@@H]2[C@@H](O)[C@H](O)[C@@H](C)N2C)cc1OC	-3%	-14%	-20%	x	-1%
CO[C@H]1COC(=O)[C@H](C)NC(=O)C/C=C\[C@@H](C)[C@@H](NS(=O)(=O)c2ccc(C)cc2)COC(=O)C/C=C\[C@@H]1C	6%[13.5 µM]	11%	-4%[10 µM]	x	-6%[10 µM]
